A short description of test [1]: inhibitors of TNFa-induced NFkB p65 translocation, primary screen, imaging, HUVEC, MLSMR starter and 10KST1 sets (AID 438;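 active = inhibition above 20% together with a positive visual image hit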;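 also: compound added about 3h40 before a 20 min TNFalpha stimulation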;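 as to inhibition: signal is the nuclear over cytoplasmic p65 intensity ratio per well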). As to conditions: HUVEC TNFa-induced p65 nuclear translocation; cell count: measured here: nuclei count (cytotoxicity indicator), at 2.08 µM; inhibition: at 2 µM, stronger effect = higher value, 0% TNFa-plus-vehicle, 100% no-TNFa wells.
Test [2] is described as follows: reduction of polyQ htt aggregates in cells – imaging, exon1htt(103Q)mCFP cells, high-content imaging, primary screen (AID 483;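 active = visual image review flags a hit and inhibition of aggregation exceeds 20%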;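 also: compound exposure lasted 3 days before fixation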;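 as to nuclei count: percent of the per-plate median nuclei count of sample wells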). The conditions noted are these: exon1htt(103Q)mCFP cell line, aggregate imaging, at 2 µM; inhibition of aggregation: stronger effect = higher value; nuclei count: measured here: cell count, toxicity.
Test [3] can be described thus: endothelial E-selectin expression blockers – imaging, HUVEC, immunofluorescence, MLSMR starter and 10KST1 sets, primary screen (AID 487;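 active = visually confirmed hit in the image check and inhibition above 20%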;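 as to inhibition: signal is fraction of cell area covered by stained E-selectin grains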;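 as to nuclei count: 100% = median nuclei count of all wells on the same plate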). The conditions noted are these: HUVEC TNFalpha-induced E-selectin immunofluorescence imaging, at 2 µM; inhibition: stronger effect = higher value; nuclei count: measured here: cell number, toxicity.
Test [4] concerns the target Voltage-gated potassium channel subunit beta-2 (Rattus norvegicus) (UniProt P62483). The experiment in a line: inhibitors of rat Kvbeta2 reductase activity – biochemical, NADPH fluorescence, primary screen (AID 622;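 active = fluorescence slope higher than the sample average by over 3 SD, cut at about -0.22 in these data, passing the limit was not always enough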;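 also: slope of raw intensity against log time taken from 70 to 1610 s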). The conditions noted are these: recombinant KvBeta, 4-cyanobenzaldehyde reduction, at 10 µM, stronger effect = higher value.
The target is the same in test [5]. The experiment in a line: enhancers of rat Kvbeta2 NADPH turnover – biochemical, NADPH fluorescence, primary screen (AID 623;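 active = NADPH fluorescence slope more negative than the mean of all samples by about 3 SD, 99.7% confidence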;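 also: fluorescence intensity change per second fitted from 20 to 320 s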). As to conditions: Recombinant KvBeta, NADPH fluorescence decrease slope, 10 min; at 10 µM; stronger effect = lower value.
In test [6] the target is Alpha-2C adrenergic receptor (Homo sapiens) (UniProt P18825). The test can be described thus: compounds altering alpha2C-coupled GIRK flux – cell-based, HEK293 alpha2C/GIRK1/2, thallium flux, primary screen (AID 624;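 active = fluorescence slope after compound addition differing from the mean of all screened samples at 99.7% confidence, in either direction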;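 also: slope of fluorescence ratio to pre-addition baseline per second over 15 to 24 s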). The conditions noted are these: thallium flux BTC fluorescence, at 10 µM, actives lie on both sides.
Sequence of Alpha-2C adrenergic receptor (Homo sapiens) (P18825 whole entry, looked up): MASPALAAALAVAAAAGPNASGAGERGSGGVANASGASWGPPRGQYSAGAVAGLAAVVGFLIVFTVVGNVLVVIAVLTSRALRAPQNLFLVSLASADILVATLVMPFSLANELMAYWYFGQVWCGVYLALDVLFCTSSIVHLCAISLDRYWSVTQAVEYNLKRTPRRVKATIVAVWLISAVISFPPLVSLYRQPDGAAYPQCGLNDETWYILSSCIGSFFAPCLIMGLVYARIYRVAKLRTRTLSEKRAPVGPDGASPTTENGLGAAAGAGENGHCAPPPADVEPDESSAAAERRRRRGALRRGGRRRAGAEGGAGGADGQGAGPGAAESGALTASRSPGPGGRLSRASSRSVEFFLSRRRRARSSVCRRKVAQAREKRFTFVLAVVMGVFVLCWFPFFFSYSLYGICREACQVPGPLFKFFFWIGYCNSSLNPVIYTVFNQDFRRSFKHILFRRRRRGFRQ
The nature of test [7]: blockers of RIG-like receptor reporter activation – cell-based, Sendai virus stimulus, luciferase, 10K MLSCN set, TLR/RLR signaling modifier project, primary screen (AID 602276).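 Also: firefly luciferase from ISG56 promoter only with Renilla not read in this screen; 0% = Sendai virus plus DMSO and 100% = medium plus DMSO without virus.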 As to conditions: HEK293 RL24 IRF3 luciferase reporter, at 10 µM, stronger effect = higher value. (Reporter assays use an easily measured gene product as a stand-in for the process of interest.)
Test [8] can be described thus: TLR3 IRF3 reporter activation blockers – cell-based, poly I:C stimulus, luciferase, 10K MLSCN set, primary screen (AID 602277;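 active = inhibition of the reporter signal at or above 50%; inactive = inhibition below 50%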). As to conditions: HEK293-TLR3 RL24 IRF3 luciferase reporter, at 10 µM, stronger effect = higher value.

Structures are written as SMILES. The source made the active and inactive calls.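 The calls were made as follows, unless noted: active = inhibition at or above 50% at 10 µM; inactive = inhibition below 50%.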

Sequence of Voltage-gated potassium channel subunit beta-2 (Rattus norvegicus) (P62483 whole entry, looked up): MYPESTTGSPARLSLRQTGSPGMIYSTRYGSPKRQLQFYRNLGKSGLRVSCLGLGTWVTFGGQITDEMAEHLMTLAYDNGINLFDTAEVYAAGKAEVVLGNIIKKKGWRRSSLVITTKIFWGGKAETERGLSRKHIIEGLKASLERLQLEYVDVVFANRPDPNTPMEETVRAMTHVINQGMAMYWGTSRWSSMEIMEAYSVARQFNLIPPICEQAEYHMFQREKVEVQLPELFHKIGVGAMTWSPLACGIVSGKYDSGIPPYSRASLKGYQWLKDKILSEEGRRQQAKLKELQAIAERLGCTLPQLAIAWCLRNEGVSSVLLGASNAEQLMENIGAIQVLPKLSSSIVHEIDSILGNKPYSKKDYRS

A word on the inhibition: it is the relative decrease from the control value, in per cent. Turning to `O=C(CSc1nc(-c2ccccc2)cs1)NCc1ccco1`, the cell count in test [1] came to 200. Also, the inhibition in test [1] is -1.3% (inactive); in test [3], -32.4% (inactive); in test [7], -27.5% (inactive); in test [8], -55.9% (inactive). Further, the inhibition of aggregation in test [2] is 0.4% (inactive). Moreover, the nuclei count in test [2] stood at 54.4%; in test [3] it was 106%. Also, the fluorescence slope in test [4] was -0.511 (inactive). Also, the NADPH fluorescence slope in test [5] is -3.4e-05 (inactive). For the same compound, the slope in test [6] is 0.00584 (inactive).

Take `O=C(Nc1ccc(S(=O)(=O)Nc2ccc(Cl)cc2)cc1)C1CCCO1` (stereo not given): the cell count in test [1] is 629. The inhibition was -6.5% (inactive) in test [1], 7.3% (inactive) in test [3], 14.5% (inactive) in test [7] and -12.8% (inactive) in test [8]. Moreover, the inhibition of aggregation in test [2] is 3.9% (inactive). The figures for the nuclei count in test [2] and in test [3] were 104% and 101%, respectively. For the same compound, in test [4], the fluorescence slope is -0.415 (inactive). Also, in test [5], the NADPH fluorescence slope was -4.8e-05 (inactive). The slope in test [6] is 0.0052 (inactive).

Take `O=C(Nc1ccc2c(c1)OCO2)C(c1ccc(Cl)cc1)N1CCN(C(=O)c2ccco2)CC1` (stereo not given): the cell count in test [1] came to 359. Further, the inhibition in test [1] is -2.1% (inactive); in test [3] it was -43.9% (inactive); in test [7], 20.6% (inactive); in test [8], 28.1% (inactive). The inhibition of aggregation in test [2] is -23.2% (inactive). The figures for the nuclei count in test [2] and in test [3] were 102% and 110%, respectively. Besides, the fluorescence slope in test [4] was -0.47 (inactive). In test [5], the NADPH fluorescence slope was -3.7e-05 (inactive). Also, the slope in test [6] is 0.00661 (inactive).

For the compound `COc1cccc(-c2nc3n(n2)C(c2cccs2)C(C(=O)Nc2cccnc2)=C(C)N3)c1` (stereo not given), the cell count in test [1] amounted to 735. The inhibition in test [1] was -20.1% (inactive); in test [3], -65.8% (inactive); in test [7], 22.3% (inactive); in test [8] it was 32.8% (inactive). The inhibition of aggregation in test [2] was 30.4% (inactive). Besides, the nuclei count in test [2] worked out at 111%; in test [3] it was 113%. In addition, the fluorescence slope in test [4] was -0.365 (inactive). Further, in test [5], the NADPH fluorescence slope is 1.9e-05 (inactive). Further, the slope in test [6] is 0.00588 (inactive).

As for `CC(c1ccccc1)n1cnc2ccccc21` (stereo not given), the cell count in test [1] was 590. Besides, the inhibition in test [1] was -2.5% (inactive); in test [3], -48% (inactive); in test [7], 7.98% (inactive); in test [8], 19% (inactive). Further, the inhibition of aggregation in test [2] was 17.1% (inactive). The nuclei count in test [2] was found to be 94.1%; in test [3], 148%. The fluorescence slope in test [4] is -0.364 (inactive). The NADPH fluorescence slope in test [5] was -6.9e-05 (inactive). Also, the slope in test [6] is 0.00531 (inactive).

For the compound `CCCCn1nnc(NC(=O)c2cc3ccccc3o2)n1`, the cell count in test [1] stood at 615. Besides, the inhibition in test [1] is 2.2% (inactive); in test [3] it was -13.4% (inactive); in test [7] it was -19% (inactive); in test [8], -27.4% (inactive). Also, the inhibition of aggregation in test [2] is 3.5% (inactive). The nuclei count in test [2] amounted to 106%; in test [3], 90.8%. For the same compound, the fluorescence slope in test [4] was -0.468 (inactive). Moreover, in test [5], the NADPH fluorescence slope was 1.2e-05 (inactive). For the same compound, the slope in test [6] is 0.00257 (inactive).

Turning to `CCC(C)Nc1nc2c(c(=O)n(C)c(=O)n2C)n1Cc1ccc(F)cc1` (stereo not given), the cell count in test [1] came out at 436. Also, the inhibition in test [1] was 14.8% (inactive); in test [3], -18.5% (inactive); in test [7] it was 15.9% (inactive); in test [8] it was 23.7% (inactive). Further, the inhibition of aggregation in test [2] was 9.6% (inactive). In addition, the nuclei count in test [2] worked out at 100%; in test [3] it was 106%. The fluorescence slope in test [4] is -0.617 (inactive). Besides, the NADPH fluorescence slope in test [5] was -3.2e-05 (inactive). Also, the slope in test [6] is 0.00579 (inactive).

As for `CCN(CC)CCCNC(=O)c1nn(-c2ccc(OC)cc2OC)c(=O)c2ccccc12`, the cell count in test [1] came to 352. The inhibition is 5.3% (inactive) in test [1], -101% (inactive) in test [3], -10.6% (inactive) in test [7] and 7.12% (inactive) in test [8]. Moreover, in test [2], the inhibition of aggregation was -6.3% (inactive). The figures for the nuclei count in test [2] and in test [3] were 106% and 127%, respectively. Besides, the fluorescence slope in test [4] is -0.597 (inactive). For the same compound, the NADPH fluorescence slope in test [5] is -3.1e-05 (inactive). Also, the slope in test [6] was 0.00476 (inactive).

On to `COc1ccccc1CNC(=O)N[C@@H](Cc1ccccc1)C(=O)O`, for which the cell count in test [1] stood at 602. Also, the inhibition was 0.9% (inactive) in test [1], 31.9% (inactive) in test [3], 12.8% (inactive) in test [7] and 22.6% (inactive) in test [8]. In test [2], the inhibition of aggregation is -15.9% (inactive). Moreover, the nuclei count in test [2] stood at 107%; in test [3], 99.5%. Further, the fluorescence slope in test [4] is -0.6 (inactive). Besides, in test [5], the NADPH fluorescence slope is -5.1e-05 (inactive). For the same compound, the slope in test [6] was 0.00621 (inactive).

`Cc1ccc(CCNC(=O)C2CCCN2S(=O)(=O)c2ccc3c(c2)CCC(=O)N3)cc1` (stereo not given): the cell count in test [1] came out at 702. Besides, the inhibition in test [1] is -4.8% (inactive); in test [3], -35% (inactive); in test [7], -15.7% (inactive); in test [8] it was 0.529% (inactive). Moreover, in test [2], the inhibition of aggregation is -29.3% (inactive). Also, the values for the nuclei count in test [2] and in test [3] were 102% and 121%, respectively. Further, the fluorescence slope in test [4] is -0.547 (inactive). The NADPH fluorescence slope in test [5] was -1e-05 (inactive). Also, the slope in test [6] was 0.0066 (inactive).

The values are drawn from PubChem BioAssay.
